Screening results deposited in PubChem by several laboratories.
Hits are enriched below; roughly 0.5% of the tested compounds scored in any of these assays.
RTF Ca sens act = increases calcium sensitivity of human cardiac regulated thin filaments. P19429+P45379. IANBD-labeled TnC RTF fluorescence at EC20 calcium; 0% EC20 calcium, 100% full calcium. activation, % at 7.2 µM. hit rate 0.24% among 340,000. AID 493008;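 active means activation above the mean over all tested compounds plus 3 SD, cut at about 30% in these data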;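 further: rise in fluorescence read as greater calcium sensitivity of cardiac thin filaments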
Keap1 Nrf2 FP = disrupts human Keap1 binding to Nrf2 peptide | inhibition, % at 9.4 µM | AID 504523 | Keap1 Kelch-Nrf2 peptide fluorescence polarization, 1536-well | hit rate 0.15% among 340,000 | Q14145; in the data active means inhibition above about 12%;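 further: human Keap1 Kelch domain with fluorescein labeled Nrf2 9mer peptide probe; 0% = neutral control wells and 100% = peptide positive control; higher means more block of Keap1 binding to Nrf2 peptide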
Target sequence (Q14145 whole entry, looked up, the tested form may be a part): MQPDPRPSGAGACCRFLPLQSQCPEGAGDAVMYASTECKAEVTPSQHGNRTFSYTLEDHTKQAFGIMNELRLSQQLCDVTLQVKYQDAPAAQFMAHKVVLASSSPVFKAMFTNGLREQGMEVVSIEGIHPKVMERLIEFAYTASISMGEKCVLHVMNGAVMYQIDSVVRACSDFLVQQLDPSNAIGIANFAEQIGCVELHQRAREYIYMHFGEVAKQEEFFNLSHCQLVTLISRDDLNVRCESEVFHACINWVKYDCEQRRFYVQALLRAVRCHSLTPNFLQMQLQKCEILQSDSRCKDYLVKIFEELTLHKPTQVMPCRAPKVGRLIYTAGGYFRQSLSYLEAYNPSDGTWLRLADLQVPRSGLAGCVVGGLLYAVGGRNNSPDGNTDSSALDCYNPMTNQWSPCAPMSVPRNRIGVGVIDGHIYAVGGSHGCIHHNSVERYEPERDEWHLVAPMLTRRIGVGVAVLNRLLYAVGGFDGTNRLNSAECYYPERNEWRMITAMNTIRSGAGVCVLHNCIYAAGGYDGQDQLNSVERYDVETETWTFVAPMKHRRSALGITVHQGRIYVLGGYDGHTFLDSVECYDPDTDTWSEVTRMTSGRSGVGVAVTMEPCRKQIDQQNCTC
RTF Ca sens inh = cardiac RTF calcium desensitization; P19429+P45379; IANBD-labeled cardiac RTF, Ca2+ fluorescence; inhibition, % at 7.15 µM; hit rate 0.12% among 340,000; AID 493244;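 active means inhibition above the mean inhibition of all tested compounds plus 3 SD, cut at about 17% in these data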;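 further: assay run at fixed EC70 calcium of 1.6 mM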
C-LANA FP = KSHV C-LANA DNA binding inhibition. MBP-C-LANA/FAM-LBS DNA binding, fluorescence polarization. inhibition, % at 9 µM. AID 504423. hit rate 0.078% among 340,000;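 active means highest replicate inhibition at or above 60% at 9 µM, even if other replicates fall short; inactive means all replicates below 60% inhibition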;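 further: 0% = neutral control wells and 100% = 4 µM acridine orange control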
Active calls of the source: *; x = no result given.

SMILES	RTF Ca sens act	Keap1 Nrf2 FP	RTF Ca sens inh	C-LANA FP
CCOc1ccc(N2C(=O)/C(=C/c3ccc(C)o3)C(=O)NC2=S)cc1	6	-9	-1	-3
C#C[C@]1(O)CC[C@H]2[C@@H]3CCC4=Cc5nc6nc7ccccc7n6cc5C[C@]4(C)[C@H]3CC[C@@]21C	38*	-7	-37	4
CN1CCN(c2ccc(/C=C3\C(=O)NC(=S)N(c4cccc(Br)c4)C3=O)o2)CC1	97*	-109	-80	-35
O=C1NC(=O)C(=Cc2ccc(Sc3ccccc3)o2)C(=O)N1	-4	1	3	3
CN1C(=O)/C(=C/c2ccc(N3CCCCCC3)o2)C(=O)NC1=S	86*	-12	-37	-3
O=C1NC(=O)N(c2ccc3c(c2)OCO3)C(=O)/C1=C/c1ccc(N2CCCC2)o1	58*	-117	-56	-24
COc1c(C)cc(C(=O)C2CCCN(Cc3ccccn3)C2)cc1C (stereo not drawn)	-1	-3	-5	1
C[C@H](N)CN1CCc2ccc(Br)cc21	3	-4	-11	2
CC[C@H](C)/C=C(C)/C=C/C1=CC2=C(Cl)C(=O)[C@@](C)(OC(C)=O)C(=O)C2=CO1	-47	-9	42*	28
NC(=O)c1ccc(N=Cc2c(O)n(Cc3ccco3)c(=O)[nH]c2=O)cc1	-2	3	4	-1
Cc1cc(OCC(=O)N2CCC(C(=O)O)(c3ccccc3)CC2)c2c(C)c(C)c(=O)oc2c1	-3	5	-7	0
COc1cccc(C2CC3C(=O)C=CC2N3Cc2ccccc2)c1 (stereo not drawn)	3	-8	-10	1
CC(=O)N(C)C1=Nc2ccc(Cl)cc2C(c2ccccc2)=[N+]([O-])C1	-7	-4	4	2
CN1C(=O)/C(=C\c2ccc(N3CCCCC3)o2)C(=O)NC1=S	55*	-5	-41	0
CCC(C)/C=C(C)/C=C/C1=CC2=C(Cl)C(=O)C(C)(OC(C)=O)C(=O)C2=CO1 (stereo not drawn)	-1	1	3	6
O=C1NC(=S)N(c2ccc(F)cc2)C(=O)/C1=C\c1ccoc1	-23	-19	27*	88*
CC1(C)OC(c2ccccc2)=C/C(=C/C=C2C(=O)NC(=O)NC2=O)O1	110*	-54	-178	-20
CCC1CN1P(=S)(N1CC1CC)N1CC1CC (stereo not drawn)	-8	5	4	x
COC(=O)C1=C(c2cccc(OCc3ccccc3)c2)C[C@@H]2CC[C@H]1N2C(=O)NCc1ccc(Cl)cc1	-6	2	-2	1
Cc1ccc(N2C(=O)NC(=O)/C(=C\c3ccoc3)C2=O)cc1	16	-47	-40	-6
C=CCN1C(=O)/C(=C\c2ccc(N3CCOCC3)o2)C(=O)NC1=S	49*	-109	-41	-30
COc1ccc(/C=C2\C(=O)NC(=S)N(C)C2=O)cc1C	-12	47*	8	16
CN1C(=O)/C(=C\c2ccc(N3CCCCCC3)cc2)C(=O)NC1=S	0	3	-5	2
CCN(CC)c1ccc(N=Cc2c(O)n(Cc3ccco3)c(=O)[nH]c2=O)cc1	79*	-6	-51	20
CCN(CC)c1ccc(/C=N/c2sc3c(c2C#N)C2CCN3CC2)c(O)c1	146*	-12	-175	0
SMILES	RTF Ca sens act	Keap1 Nrf2 FP	RTF Ca sens inh	C-LANA FP
Cc1ccsc1/C=C1\C(=O)NC(=S)N(C)C1=O	1	-4	-7	1
CCC(CO)NC(=O)C1C=C2c3cccc4[nH]cc(c34)CC2N(C)C1 (stereo not drawn)	16	-4	-29	3
C=Cc1cc(OC)c2c(c1)c(=O)oc1c2cc(OC)c2c(O)ccc(C3OC(C)C(O)C(C)(O)C3O)c21 (stereo not drawn)	-4	-1	1	2
COC(=O)C1=C(C(=O)OC)SC2(S1)C(C(=O)OC)=C(C(=O)OC)Sc1c2ssc1=O	9	-3	-12	1
CCN1C(=O)C(=Cc2ccc(N3CCOCC3)o2)C(=O)N(CC)C1=S	33*	-10	-32	-3
O=[N+]([O-])CCO	-6	-3	1	0
O=C1NC(=O)C(=Cc2cn(CCOc3ccc4c(c3)OCO4)c3ccccc23)C(=O)N1	159*	-3	-25	11
Cc1ccc(C)c(Cn2c(C(=O)O)c(C=O)c3ccccc32)c1	86*	-110	-109	-24
CN1C(=O)/C(=C/C=C/c2ccco2)C(=O)NC1=S	5	-26	-21	60*
CCOc1ccc(N2C(=O)NC(=O)/C(=C\c3ccc(N4CCCCC4)o3)C2=O)cc1	112*	-17	-70	-6
